Measurements published in PubChem BioAssay AID1159580 (chemical genetic matrix, 2015).
In all, about 5,500 compounds went through this assay and about 2,000 (36%) were called active. Inconclusive results (about 18%) are left out. No stated cut-off is given here; in the data, active means normalized growth mostly below about 0.91 (no sharp cut-off); inconclusive means no clear call, values can overlap the other calls; inactive means mostly above about 0.92. The list shows a part of the results.

Test: chemical genetic growth profiling, strain panel (AID 1159580);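 further: tested at 20 µM; growth read once vehicle control cultures reached saturation at 30 °C; 1 = growth at the plate median or of vehicle wells; lower values mean less growth of the strain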
Settings: S. cerevisiae deletion strains, growth OD

Measured: normalized growth

CC(CCC(=O)O)[C@H]1CCC2C3C(=O)C[C@@H]4CC(=O)CC[C@]4(C)C3CC(=O)[C@@]21C (stereo not given in full)
inactive: locus YAL021C, strain ccr4, active compounds read low 0.995 | locus YAL026C, strain drs2, active compounds read low 1 | locus YAL030W, strain snc1, active compounds read low 0.994 | locus YBL061C, strain skt5, active compounds read low 0.994 | locus YBR009C, strain hhf1, active compounds read low 0.995 | locus YBR023C, strain chs3, active compounds read low 0.993 | locus YBR171W, strain sec66, active compounds read low 0.982 | locus YBR231C, strain swc5, active compounds read low 0.994 | locus YBR279W, strain paf1, active compounds read low 0.982 | locus YCL011C, strain gbp2, active compounds read low 0.987 | locus YCL016C, strain dcc1, active compounds read low 0.984 | locus YCL061C, strain MRC1, active compounds read low 0.987 | locus YCL069W, strain vba3, active compounds read low 0.995 | locus YCR088W, strain abp1, active compounds read low 0.994 | locus YDL005C, strain med2, active compounds read low 0.986 | locus YDL040C, strain nat1, active compounds read low 0.991 | locus YDR001C, strain nth1, active compounds read low 0.993 | locus YDR069C, strain doa4, active compounds read low 1 | locus YDR137W, strain rgp1, active compounds read low 1.01 | locus YDR159W, strain sac3, active compounds read low 1.01 | locus YDR195W, strain ref2 0.999 | locus YDR297W, strain sur2, active compounds read low 0.996 | locus YDR334W, strain swr1, active compounds read low 0.993 | locus YDR335W, strain msn5, active compounds read low 0.997 | locus YDR392W, strain spt3, active compounds read low 0.932 | locus YEL003W, strain gim4, active compounds read low 1.01 | locus YEL037C, strain rad23, active compounds read low 0.99 | locus YEL061C, strain CIN8 (second series), active compounds read low 0.99 | locus YER015W, strain faa2, active compounds read low 1.01 | locus YER016W, strain bim1, active compounds read low 0.999 | locus YER111C, strain swi4, active compounds read low 0.998 | locus YER155C, strain BEM2 (second series), active compounds read low 0.999 | locus YFR010W, strain ubp6, active compounds read low 0.992 | locus YGL167C, strain pmr1, active compounds read low 0.992 | locus YGL173C, strain kem1, active compounds read low 0.989 | locus YGL227W, strain vid30, active compounds read low 0.985 | locus YGL240W, strain doc1, active compounds read low 1.01 | locus YGL253W, strain hxk2, active compounds read low 0.991 | locus YHR013C, strain ard1, active compounds read low 0.99 | locus YHR027C, strain rpn1, active compounds read low 0.995 | locus YHR030C, strain SLT2, active compounds read low 1.02 | locus YHR079C, strain IRE1, active compounds read low 1.02 | locus YHR142W, strain chs7, active compounds read low 0.952 | locus YJL092W, strain hpr5, active compounds read low 0.993 | locus YJL095W, strain BCK1 (second series), active compounds read low 0.991 | locus YJL095W, strain BCK1, active compounds read low 1.01 | locus YJL115W, strain asf1, active compounds read low 0.991 | locus YJL129C, strain trk1, active compounds read low 1.01 | locus YJL154C, strain vps35, active compounds read low 0.993 | locus YJL164C, strain tpk1, active compounds read low 0.99 | locus YJL166W, strain qcr8, active compounds read low 0.989 | locus YJL187C, strain SWE1, active compounds read low 0.99 | locus YJR066W, strain TOR1, active compounds read low 0.975 | locus YKL160W, strain elf1, active compounds read low 0.977 | locus YKR026C, strain gcn3, active compounds read low 0.993 | locus YKR091W, strain srl3, active compounds read low 0.99 | locus YLL001W, strain dnm1, active compounds read low 0.975 | locus YLL026W, active compounds read low 0.998 | locus YLL041C, strain sdh2, active compounds read low 0.993 | locus YLR027C, strain aat2, active compounds read low 0.991 | locus YLR113W, strain HOG1, active compounds read low 1.05 | locus YLR221C, strain rsa3, active compounds read low 0.964 | locus YLR258W, strain gsy2, active compounds read low 0.992 | locus YLR262C, strain YPT6 (second series), active compounds read low 1 | locus YLR320W, strain mms22, active compounds read low 0.971 | locus YLR342W, strain FKS1, active compounds read low 0.99 | locus YLR357W, strain rsc2, active compounds read low 0.986 | locus YLR370C, strain arc18, active compounds read low 0.993 | locus YLR384C, strain iki3, active compounds read low 0.978 | locus YML120C, strain ndi1, active compounds read low 0.989 | locus YMR058W, strain fet3, active compounds read low 0.999 | locus YMR125W, strain sto1, active compounds read low 0.982 | locus YMR129W, active compounds read low 0.99 | locus YMR205C, strain PFK2, active compounds read low 0.989 | locus YMR231W, strain pep5, active compounds read low 0.999 | locus YNL071W, strain lat1, active compounds read low 0.997 | locus YNL183C, strain NPR1, active compounds read low 0.997 | locus YNL209W, strain ssb2, active compounds read low 0.997 | locus YNL248C, strain rpa49, active compounds read low 0.982 | locus YNL322C, strain KRE1 (second series), active compounds read low 0.992 | locus YNR049C, strain mso1, active compounds read low 0.992 | locus YOR001W, strain rrp6, active compounds read low 1.02 | locus YOR070C, strain gyp1, active compounds read low 0.996 | locus YOR080W, strain dia2, active compounds read low 0.994 | locus YOR083W, strain WHI5, active compounds read low 0.969 | locus YOR106W, strain vam3, active compounds read low 0.974 | locus YOR231W, strain MKK1, active compounds read low 1.07 | locus YOR265W, strain rbl2, active compounds read low 0.998 | locus YOR270C, strain vph1, active compounds read low 0.957 | locus YOR290C, strain snf2, active compounds read low 0.993 | locus YPL051W, strain arl3, active compounds read low 1.01 | locus YPL078C, strain atp4, active compounds read low 0.98 | locus YPL106C, strain sse1, active compounds read low 0.975 | locus YPL240C, strain hsp82, active compounds read low 1 | locus YPL256C, strain CLN2, active compounds read low 1.02
